Reference: PubChem BioAssay (EPA / NIEHS)
Inconclusive results are not listed. The source made the active and inactive calls. Rule for the calls, unless noted: active = hit-call score of the fitted dose curve at least 0.9, where 1 is the maximum; inactive = score below 0.9.

What was measured:
[1] = ATG_PXRE_CIS: Attagene CIS-FACTORIAL HepG2 Assay for human Pregnane X Receptor Element (PXRE) (AID 2282957); conditions: HepG2 Attagene CIS-FACTORIAL PXRE reporter, mRNA; actives raise or lower the signal
Outline: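 Reporter transcripts under endogenous PXR-responsive cis-regulation quantified from total RNA of transfected HepG2 cells 24 h post-dosing, via RT-PCR with fluorescent primer extension and capillary electrophoresis. Gain or loss of signal fitted against DMSO baseline.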

[2] = ATG_PPRE_CIS: Attagene CIS-FACTORIAL HepG2 Assay for human Peroxisome Proliferator-activated Response Element (PPRE) (AID 2282958); conditions: HepG2 PPRE cis-element reporter, Attagene transcription factor profiling; actives raise or lower the signal
Outline: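 Transcript-level reporter induction in transfected HepG2 cells after 24 h chemical exposure, quantified by fluorescence from RT-PCR products separated by capillary electrophoresis.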

[3] = ATG_RORE_CIS: Attagene CIS-FACTORIAL HepG2 Assay for human RAR-related Orphan Receptor Element (RORE) (AID 2282959); conditions: HepG2 Attagene cis-factorial RORE reporter, mRNA; actives raise or lower the signal
Outline: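 Multiplexed reporter assay measuring mRNA induction from a cis promoter element in transiently transfected HepG2 cells after 24 h treatment. Detection via RT-PCR and capillary electrophoresis fluorescence; DMSO serves as baseline.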

[4] = ATG_Sox_CIS: Attagene CIS-FACTORIAL HepG2 Assay for human SRY-box transcription factor (SOX) (AID 2282960); conditions: HepG2 Attagene cis-factorial SOX reporter, mRNA; actives raise or lower the signal
Outline: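 Cells were transfected with reporter constructs under cis-regulatory promoters, then exposed to chemicals for 24 h. Reporter transcripts were quantified by fluorescence after RT-PCR and capillary electrophoresis; activity was fitted in both directions against DMSO.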

[5] = target: Transcription factor Sp1 (Homo sapiens) (UniProt P08047); assay: ATG_Sp1_CIS: Attagene CIS-FACTORIAL HepG2 Assay for human Specificity Protein 1 (Sp1) (AID 2282961); conditions: HepG2 Sp1 cis-reporter transcription, actives raise or lower the signal
Sequence of Transcription factor Sp1 (Homo sapiens) (P08047 whole entry, looked up): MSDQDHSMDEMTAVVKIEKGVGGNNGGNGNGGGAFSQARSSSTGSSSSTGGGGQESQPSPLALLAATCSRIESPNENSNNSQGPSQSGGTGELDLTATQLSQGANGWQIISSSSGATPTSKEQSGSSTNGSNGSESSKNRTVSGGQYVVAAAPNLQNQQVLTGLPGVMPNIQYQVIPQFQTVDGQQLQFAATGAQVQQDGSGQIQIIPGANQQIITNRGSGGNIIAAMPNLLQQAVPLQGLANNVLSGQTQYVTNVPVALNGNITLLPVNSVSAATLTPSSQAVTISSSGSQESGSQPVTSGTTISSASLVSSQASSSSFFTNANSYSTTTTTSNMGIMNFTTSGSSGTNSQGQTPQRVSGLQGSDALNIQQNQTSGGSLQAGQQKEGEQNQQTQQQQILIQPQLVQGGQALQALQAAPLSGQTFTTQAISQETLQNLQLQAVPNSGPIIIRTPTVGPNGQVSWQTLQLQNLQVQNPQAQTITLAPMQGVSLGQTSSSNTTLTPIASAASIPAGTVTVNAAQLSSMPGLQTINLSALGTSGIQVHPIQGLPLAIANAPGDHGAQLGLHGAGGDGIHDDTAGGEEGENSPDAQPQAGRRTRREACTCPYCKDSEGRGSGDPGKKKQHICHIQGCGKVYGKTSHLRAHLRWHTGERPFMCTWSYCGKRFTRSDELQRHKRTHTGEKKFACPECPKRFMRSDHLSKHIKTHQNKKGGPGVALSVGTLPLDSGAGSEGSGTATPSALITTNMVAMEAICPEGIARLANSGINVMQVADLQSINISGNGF
Outline: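 Measures mRNA induction of an Sp1-linked reporter in HepG2 cells 24 h post-dosing. Multiplexed reporters read by RT-PCR and capillary electrophoresis; DMSO serves as negative control and baseline.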

[6] = ATG_SREBP_CIS: Attagene CIS-FACTORIAL HepG2 Assay for human Sterol Regulatory Element Binding (SREBP) (AID 2282962); conditions: HepG2 Attagene cis-factorial SREBP reporter, mRNA; actives raise or lower the signal
Outline: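 Readout: fluorescent reporter-transcript peaks resolved by capillary electrophoresis after RT-PCR. Cells were human HepG2 carrying transfected cis-promoter reporter constructs, dosed for 24 h. Gain or loss of signal was fitted against DMSO controls.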

[7] = target: Signal transducer and activator of transcription 3 (Homo sapiens) (UniProt P40763); assay: ATG_STAT3_CIS: Attagene CIS-FACTORIAL HepG2 Assay for human Signal Transducer and Activator of Transcription 3 (STAT3) (AID 2282963); conditions: HepG2, Attagene cis-factorial STAT3 reporter transcription; actives raise or lower the signal
Sequence of Signal transducer and activator of transcription 3 (Homo sapiens) (P40763 whole entry, looked up): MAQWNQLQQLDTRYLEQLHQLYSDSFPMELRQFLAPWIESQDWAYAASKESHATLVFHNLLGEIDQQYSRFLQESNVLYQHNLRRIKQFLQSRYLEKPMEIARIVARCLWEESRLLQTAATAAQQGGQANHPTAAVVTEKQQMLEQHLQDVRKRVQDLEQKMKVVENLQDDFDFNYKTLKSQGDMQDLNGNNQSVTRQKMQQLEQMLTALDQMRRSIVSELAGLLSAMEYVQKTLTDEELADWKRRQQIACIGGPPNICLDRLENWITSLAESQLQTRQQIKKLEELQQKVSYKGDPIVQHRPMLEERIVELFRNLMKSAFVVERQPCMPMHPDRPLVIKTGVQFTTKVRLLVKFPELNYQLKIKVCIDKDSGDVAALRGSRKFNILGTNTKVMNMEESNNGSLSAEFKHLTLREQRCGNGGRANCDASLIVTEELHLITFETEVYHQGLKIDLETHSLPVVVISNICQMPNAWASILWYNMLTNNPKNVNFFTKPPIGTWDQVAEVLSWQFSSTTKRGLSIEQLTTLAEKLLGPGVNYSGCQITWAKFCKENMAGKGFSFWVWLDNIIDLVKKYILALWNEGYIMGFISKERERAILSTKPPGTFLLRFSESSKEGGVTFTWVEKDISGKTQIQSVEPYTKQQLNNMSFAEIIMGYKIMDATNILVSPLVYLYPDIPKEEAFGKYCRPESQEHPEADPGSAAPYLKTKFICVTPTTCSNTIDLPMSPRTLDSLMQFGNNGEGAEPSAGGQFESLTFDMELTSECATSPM
Outline: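 Readout is reporter transcript quantified by RT-PCR and capillary electrophoresis, with 6-FAM primer extension and HpaI digestion. Total RNA is taken 24 h after dosing transiently transfected HepG2 carrying cis-regulated reporter units. Bidirectional fit against DMSO.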

[8] = ATG_TA_CIS: Attagene CIS-FACTORIAL HepG2 Assay for human TA Basal Promoter (AID 2282964); conditions: HepG2 Attagene CIS-factorial TA basal promoter reporter; actives raise or lower the signal
Outline: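 HepG2 cells transiently transfected with multiple reporter units under cis promoter elements, reporting endogenous transcription factor activity; this endpoint tracks the TA basal promoter as background control. Reporter mRNA after 24 h dosing measured by RT-PCR/capillary electrophoresis; bidirectional fits versus DMSO.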

[9] = ATG_TCF_b_cat_CIS: Attagene CIS-FACTORIAL HepG2 Assay for human T-Cell-Factor with beta-catenin (TCF/b-cat) (AID 2282965); conditions: HepG2 TCF/beta-catenin cis-reporter transcription, actives raise or lower the signal
Outline: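 Endogenous TCF/LEF activity read as reporter transcript level via RT-PCR and capillary electrophoresis fluorescence in transfected HepG2, 24 h exposure; gain or loss of signal fitted against DMSO controls.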

[10] = ATG_TAL_CIS: Attagene CIS-FACTORIAL HepG2 Assay for human TAL Basal Promoter (AID 2282966); conditions: HepG2 Attagene cis-factorial TAL promoter reporter; actives raise or lower the signal;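 note: background control endpoint measuring basal TAL promoter reporter mRNA not a specific factor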
Outline: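 Background-control endpoint: basal TAL promoter reporter transcripts in transiently transfected HepG2, measured 24 h after dosing. Read-out by RT-PCR with fluorescent primer extension and capillary electrophoresis; gain or loss of signal fitted relative to DMSO.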

[11] = ATG_TGFb_CIS: Attagene CIS-FACTORIAL HepG2 Assay for human Transforming Growth Factor (TGF) (AID 2282967); conditions: HepG2 Attagene CIS TGFb reporter, mRNA transcription; actives raise or lower the signal
Outline: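 HepG2 cells transiently transfected with cis-promoter-driven multiple reporter units measure endogenous TF activity; reporter mRNA quantified at 24 h by RT-PCR, FAM labeling, HpaI digestion and capillary electrophoresis. Bidirectional fit vs DMSO.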

[12] = target: Paired box protein Pax-6 (Homo sapiens) (UniProt P26367); assay: ATG_Pax6_CIS: Attagene CIS-FACTORIAL HepG2 Assay for human Paired Box 6 (PAX6) (AID 2282956); conditions: HepG2 CIS-FACTORIAL PAX6 reporter transcription, RNA readout; actives raise or lower the signal
Sequence of Paired box protein Pax-6 (Homo sapiens) (P26367 whole entry, looked up): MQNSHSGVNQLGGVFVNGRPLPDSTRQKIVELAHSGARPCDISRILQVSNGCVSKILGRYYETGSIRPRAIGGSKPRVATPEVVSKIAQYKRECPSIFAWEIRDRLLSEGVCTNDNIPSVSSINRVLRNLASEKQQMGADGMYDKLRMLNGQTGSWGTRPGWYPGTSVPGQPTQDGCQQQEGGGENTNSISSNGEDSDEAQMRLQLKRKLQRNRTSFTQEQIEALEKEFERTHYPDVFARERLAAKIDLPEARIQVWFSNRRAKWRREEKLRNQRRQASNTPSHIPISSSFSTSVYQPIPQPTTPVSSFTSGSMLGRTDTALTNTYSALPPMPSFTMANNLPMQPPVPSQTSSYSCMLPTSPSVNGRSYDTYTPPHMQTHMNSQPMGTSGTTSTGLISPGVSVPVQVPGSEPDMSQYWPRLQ
Outline: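 Readout: reporter transcript fluorescence after RT-PCR and capillary electrophoresis. Cells: HepG2, transiently transfected with cis-regulated MRTUs. Exposure 24 h. Gain or loss of signal fitted bidirectionally relative to DMSO.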

[13] = ATG_VDRE_CIS: Attagene CIS-FACTORIAL HepG2 Assay for human Vitamin D Receptor Element (VDRE) (AID 2282968); conditions: HepG2 VDRE cis-reporter transcription, actives raise or lower the signal
Outline: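 Readout is VDRE-driven reporter mRNA reflecting endogenous factor activity in human HepG2 cells, sampled 24 h post-dose. Quantification used labelled RT-PCR products separated by capillary electrophoresis; bidirectional analysis relative to DMSO.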

[14] = target: X-box-binding protein 1 (Homo sapiens) (UniProt P17861); assay: ATG_Xbp1_CIS: Attagene CIS-FACTORIAL HepG2 Assay for human X-box Binding Protein 1 (XBP1) (AID 2282972); conditions: HepG2 XBP1 cis-element reporter, Attagene multiplex; actives raise or lower the signal
Sequence of X-box-binding protein 1 (Homo sapiens) (P17861 whole entry, looked up, the tested form may be a part): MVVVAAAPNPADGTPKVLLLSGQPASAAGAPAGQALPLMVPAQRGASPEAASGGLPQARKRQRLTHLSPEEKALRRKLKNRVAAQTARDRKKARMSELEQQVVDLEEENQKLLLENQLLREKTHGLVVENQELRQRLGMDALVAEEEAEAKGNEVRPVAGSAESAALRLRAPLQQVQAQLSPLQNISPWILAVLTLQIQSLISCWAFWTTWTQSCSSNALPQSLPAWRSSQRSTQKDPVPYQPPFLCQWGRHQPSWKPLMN
Outline: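 Read-out: fluorescent reporter mRNA fragments resolved by capillary electrophoresis after RT-PCR. Human HepG2 liver cells carried transfected cis-promoter reporter units and were exposed to chemicals for 24 hours. Gain or loss of signal fitted relative to DMSO baseline.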

[15] = ATG_GAL4_TRANS: Attagene TRANS-FACTORIAL HepG2 Assay for GAL4 (Internal Marker) (AID 2282976; active = hit-call score of the fitted dose curve at least 0.9, where 1 is the maximum); conditions: HepG2 Attagene TRANS GAL4 internal marker reporter
Outline: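 In transfected human HepG2 liver cells dosed 24 h, GAL4 reporter mRNA serves as a baseline marker. Detection by RT-PCR with fluorescent capillary electrophoresis, activity fitted upward relative to DMSO.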

[16] = target: Nuclear receptor subfamily 1 group I member 3 (Homo sapiens) (UniProt Q14994); assay: ATG_CAR_TRANS: Attagene TRANS-FACTORIAL HepG2 Assay for human Constitutive Androstane Receptor (CAR) (AID 2282969; active = hit-call score of the fitted dose curve at least 0.9, where 1 is the maximum;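 note: activators raise reporter mRNA above DMSO so AC50 marks induction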); conditions: HepG2 Attagene TRANS-FACTORIAL CAR reporter
Sequence of Nuclear receptor subfamily 1 group I member 3 (Homo sapiens) (Q14994 whole entry, looked up, the tested form may be a part): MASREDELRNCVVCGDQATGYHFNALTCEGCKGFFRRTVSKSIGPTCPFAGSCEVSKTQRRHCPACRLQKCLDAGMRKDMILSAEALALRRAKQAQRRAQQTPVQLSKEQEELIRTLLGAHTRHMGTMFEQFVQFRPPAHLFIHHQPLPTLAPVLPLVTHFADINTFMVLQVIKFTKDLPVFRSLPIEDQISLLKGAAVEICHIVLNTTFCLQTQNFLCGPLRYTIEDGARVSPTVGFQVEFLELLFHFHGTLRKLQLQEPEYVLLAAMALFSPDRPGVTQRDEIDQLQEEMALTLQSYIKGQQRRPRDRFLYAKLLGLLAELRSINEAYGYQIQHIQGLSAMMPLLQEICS
Outline: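 Signal is reporter mRNA induction relative to DMSO, measured 24 h after dosing by RT-PCR with fluorescent primer extension and capillary electrophoresis. Human HepG2 liver cells carried transiently transfected chimeric NR-Gal4/GAL4-UAS reporter constructs.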

[17] = ATG_M_19_TRANS: Attagene TRANS-FACTORIAL HepG2 Assay for M19 Transcription Factor (Internal Marker) (AID 2282974; active = hit-call score of the fitted dose curve at least 0.9, where 1 is the maximum); conditions: HepG2 Attagene TRANS-FACTORIAL M19 internal marker reporter
Outline: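 After transfection of HepG2 with GAL4-UAS-driven reporter constructs, cells are dosed for 24 h. Total RNA is reverse-transcribed, reporter sequences PCR-amplified and labelled, then HpaI-digested and sized by capillary electrophoresis.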

[18] = target: Steroid hormone receptor ERR1 (Homo sapiens) (UniProt P11474); assay: ATG_ERRa_TRANS: Attagene TRANS-FACTORIAL HepG2 Assay for human Estrogen-Related Receptor alpha (ERRa) (AID 2282971; active = hit-call score of the fitted dose curve at least 0.9, where 1 is the maximum); conditions: HepG2 Attagene TRANS reporter, ERRa transactivation
Sequence of Steroid hormone receptor ERR1 (Homo sapiens) (P11474 whole entry, looked up, the tested form may be a part): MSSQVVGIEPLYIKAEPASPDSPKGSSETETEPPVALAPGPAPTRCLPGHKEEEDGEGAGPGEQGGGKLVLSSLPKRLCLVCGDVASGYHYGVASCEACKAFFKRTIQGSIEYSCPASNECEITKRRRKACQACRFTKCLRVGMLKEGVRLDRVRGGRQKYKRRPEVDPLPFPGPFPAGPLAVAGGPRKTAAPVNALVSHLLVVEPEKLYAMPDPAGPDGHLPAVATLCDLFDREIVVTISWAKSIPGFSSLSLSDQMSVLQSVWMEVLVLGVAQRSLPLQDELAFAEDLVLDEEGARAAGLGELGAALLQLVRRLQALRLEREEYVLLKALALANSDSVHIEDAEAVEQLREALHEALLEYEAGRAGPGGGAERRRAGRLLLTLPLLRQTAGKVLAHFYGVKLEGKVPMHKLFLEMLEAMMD
Outline: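 Reporter transcripts from ERRa-Gal4 chimera activity measured in transiently transfected human HepG2 cells 24 hours after dosing, using RT-PCR with 6-FAM primer extension, HpaI digestion and capillary electrophoresis; DMSO is baseline.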

[19] = target: Estrogen-related receptor gamma (Homo sapiens) (UniProt P62508); assay: ATG_ERRg_TRANS: Attagene TRANS-FACTORIAL HepG2 Assay for human Estrogen-Related Receptor gamma (ERRg) (AID 2282977; active = hit-call score of the fitted dose curve at least 0.9, where 1 is the maximum;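 note: hits increase reporter signal over DMSO so potencies reflect activators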); conditions: HepG2 Attagene TRANS reporter, ERRg transactivation
Sequence of Estrogen-related receptor gamma (Homo sapiens) (P62508 whole entry, looked up, the tested form may be a part): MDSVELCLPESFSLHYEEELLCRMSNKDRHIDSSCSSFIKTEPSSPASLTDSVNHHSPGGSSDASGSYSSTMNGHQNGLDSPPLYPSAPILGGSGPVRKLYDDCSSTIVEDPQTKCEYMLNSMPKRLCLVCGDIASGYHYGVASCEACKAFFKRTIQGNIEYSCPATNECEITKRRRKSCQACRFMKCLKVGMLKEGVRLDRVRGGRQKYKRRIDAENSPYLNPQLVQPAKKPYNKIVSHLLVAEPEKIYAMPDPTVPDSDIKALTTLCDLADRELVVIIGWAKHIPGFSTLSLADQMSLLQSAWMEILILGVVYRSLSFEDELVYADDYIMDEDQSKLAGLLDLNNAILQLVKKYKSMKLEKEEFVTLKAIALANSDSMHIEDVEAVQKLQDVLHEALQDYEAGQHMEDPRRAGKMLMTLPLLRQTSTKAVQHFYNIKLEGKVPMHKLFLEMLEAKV
Outline: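 Exogenous NR-Gal4 chimera activity measured as reporter transcript induction after 24 h in transiently transfected HepG2 cells. RNA reverse-transcribed, PCR-amplified, 6-FAM-labelled and resolved by capillary electrophoresis; increase over DMSO baseline.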

Measured: AC50

COc1ccnc(CS(=O)c2nc3cc(OC(F)F)ccc3[nH]2)c1OC (stereo not drawn)
inactive: [2] | [3] | [4] | [5] | [6] | [7] | [8] | [9] | [10] | [11]
active: [1] 8.07 µM

C=C[Si](OCC)(OCC)OCC
inactive: [12] | [2] | [3] | [4] | [5] | [7] | [8] | [9] | [10] | [11] | [13] | [14] | [15]

O=S(=O)(O)c1cccc2c(S(=O)(=O)O)cccc12
inactive: [12] | [4] | [5] | [6] | [7] | [8] | [9] | [10] | [11] | [13] | [16] | [14] | [17] | [15]

Nc1ccc(S(=O)(=O)O)c(N)c1
inactive: [12] | [2] | [4] | [5] | [6] | [7] | [8] | [9] | [10] | [11] | [13] | [14]

CCCCCCCCCCCCOCCO
inactive: [12] | [3] | [7] | [8] | [9] | [10] | [11] | [15]
active: [5] 49.9 µM | [6] 49.1 µM | [14] 55.5 µM

C=C(C)C1CCC(C)CC1O (stereo not drawn)
inactive: [12] | [3] | [4] | [5] | [6] | [7] | [8] | [9] | [10] | [14] | [17] | [15]

Cc1ccc(C=O)s1
inactive: [12] | [2] | [3] | [4] | [5] | [6] | [7] | [8] | [9] | [10] | [16] | [18] | [14] | [17] | [15] | [19]

CC(C)[C@@H]1CC[C@@H](C)CC1=O
inactive: [12] | [3] | [4] | [5] | [6] | [7] | [8] | [9] | [10] | [11] | [14] | [17]

Nc1cc([N+](=O)[O-])ccc1Cl
inactive: [12] | [2] | [3] | [6] | [7] | [8] | [9] | [10] | [11] | [18] | [14] | [15]
